# Source: the supplement of paper PMC11732987, “Enantioselective OTUD7B fragment discovery through chemoproteomics screening and high-throughput optimisation” (Communications Chemistry, 2025)
# Compound: ClCC(=O)N1CCC(CC#N)C1
# Experiment: log2 ratio of Biotin-Ahx-Ub-VS probe labelling (compound/DMSO); higher = less target engagement, active = hit call of the paper (q ≤ 0.05, log2 ratio ≤ -1)
# Settings: compound concentration: 50uM; treatment time: 3 h
# Procedure: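 Round 2 competitive ABPP in HEK293T lysate. Purified HTC-D2B compounds were tested at 50 and 200 µM for 3 h, followed by Biotin-Ahx-Ub-VS enrichment and diaPASEF LC-MS/MS. Values are the average log2 ratio (compound/DMSO) from an unpaired t-test (n=3 treated, n=26 DMSO).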
# Sequence of UniProt Q93008 (Q93008 whole entry): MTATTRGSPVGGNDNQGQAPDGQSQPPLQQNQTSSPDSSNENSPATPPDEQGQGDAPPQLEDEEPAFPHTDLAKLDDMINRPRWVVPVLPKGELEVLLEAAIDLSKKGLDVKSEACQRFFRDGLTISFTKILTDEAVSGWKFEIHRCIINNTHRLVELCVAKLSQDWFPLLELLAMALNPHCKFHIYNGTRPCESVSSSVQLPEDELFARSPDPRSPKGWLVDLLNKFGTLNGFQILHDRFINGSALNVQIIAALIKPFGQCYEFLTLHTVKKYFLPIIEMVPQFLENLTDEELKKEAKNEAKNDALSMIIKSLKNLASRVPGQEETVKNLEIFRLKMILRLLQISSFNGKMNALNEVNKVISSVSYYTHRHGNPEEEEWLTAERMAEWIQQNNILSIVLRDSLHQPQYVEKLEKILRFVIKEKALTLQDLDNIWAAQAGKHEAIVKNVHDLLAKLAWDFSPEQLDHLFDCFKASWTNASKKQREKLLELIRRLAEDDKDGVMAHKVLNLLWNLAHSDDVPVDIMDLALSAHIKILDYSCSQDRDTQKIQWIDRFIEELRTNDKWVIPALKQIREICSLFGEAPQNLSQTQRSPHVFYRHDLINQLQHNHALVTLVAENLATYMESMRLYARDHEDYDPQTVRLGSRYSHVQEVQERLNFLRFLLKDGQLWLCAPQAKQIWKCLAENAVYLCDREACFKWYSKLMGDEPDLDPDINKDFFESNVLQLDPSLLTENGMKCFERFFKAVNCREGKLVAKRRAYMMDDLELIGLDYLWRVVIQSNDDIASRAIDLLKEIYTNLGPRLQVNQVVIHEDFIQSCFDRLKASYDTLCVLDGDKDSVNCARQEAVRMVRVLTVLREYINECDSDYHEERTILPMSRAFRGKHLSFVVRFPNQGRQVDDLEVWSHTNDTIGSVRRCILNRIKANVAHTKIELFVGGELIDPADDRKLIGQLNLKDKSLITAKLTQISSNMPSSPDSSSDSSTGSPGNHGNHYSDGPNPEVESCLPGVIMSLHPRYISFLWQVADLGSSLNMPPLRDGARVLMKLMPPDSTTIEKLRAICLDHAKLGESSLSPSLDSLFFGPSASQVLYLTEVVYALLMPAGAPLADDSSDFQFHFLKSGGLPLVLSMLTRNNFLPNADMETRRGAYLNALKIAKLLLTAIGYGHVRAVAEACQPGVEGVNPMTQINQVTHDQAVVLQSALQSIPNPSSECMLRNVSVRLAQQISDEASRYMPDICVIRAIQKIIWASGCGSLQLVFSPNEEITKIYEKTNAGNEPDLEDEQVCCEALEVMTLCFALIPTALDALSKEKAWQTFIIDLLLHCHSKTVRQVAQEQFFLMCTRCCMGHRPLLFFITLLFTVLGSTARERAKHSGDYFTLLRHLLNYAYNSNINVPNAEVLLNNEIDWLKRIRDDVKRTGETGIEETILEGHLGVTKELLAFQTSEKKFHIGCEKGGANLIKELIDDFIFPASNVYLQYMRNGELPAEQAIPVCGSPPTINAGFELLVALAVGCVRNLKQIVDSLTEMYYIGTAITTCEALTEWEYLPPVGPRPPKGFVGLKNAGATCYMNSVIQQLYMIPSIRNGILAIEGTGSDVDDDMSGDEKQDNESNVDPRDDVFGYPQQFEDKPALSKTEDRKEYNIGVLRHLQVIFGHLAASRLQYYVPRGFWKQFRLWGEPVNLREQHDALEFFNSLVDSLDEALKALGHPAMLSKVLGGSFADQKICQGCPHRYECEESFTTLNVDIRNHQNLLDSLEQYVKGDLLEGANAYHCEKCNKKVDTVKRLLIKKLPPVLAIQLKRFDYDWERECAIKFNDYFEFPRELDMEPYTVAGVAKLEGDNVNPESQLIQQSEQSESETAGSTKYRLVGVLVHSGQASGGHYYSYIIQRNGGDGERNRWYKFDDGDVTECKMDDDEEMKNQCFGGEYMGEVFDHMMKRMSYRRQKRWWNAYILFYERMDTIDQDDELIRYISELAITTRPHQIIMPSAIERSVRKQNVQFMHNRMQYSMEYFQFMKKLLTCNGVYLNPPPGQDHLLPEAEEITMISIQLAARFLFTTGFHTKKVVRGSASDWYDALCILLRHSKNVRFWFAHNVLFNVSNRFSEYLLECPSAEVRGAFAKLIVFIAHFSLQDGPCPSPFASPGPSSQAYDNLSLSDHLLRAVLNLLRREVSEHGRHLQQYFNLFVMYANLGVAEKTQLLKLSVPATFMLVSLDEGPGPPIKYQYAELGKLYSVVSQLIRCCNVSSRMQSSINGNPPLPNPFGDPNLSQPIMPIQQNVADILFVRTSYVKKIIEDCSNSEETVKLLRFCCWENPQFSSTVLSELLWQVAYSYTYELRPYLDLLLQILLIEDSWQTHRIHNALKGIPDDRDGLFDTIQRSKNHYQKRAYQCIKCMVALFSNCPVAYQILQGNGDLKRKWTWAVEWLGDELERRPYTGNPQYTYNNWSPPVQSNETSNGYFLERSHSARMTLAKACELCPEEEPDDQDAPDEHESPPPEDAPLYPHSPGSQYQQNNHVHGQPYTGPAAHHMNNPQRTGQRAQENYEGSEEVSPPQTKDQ
# Sequence of UniProt Q96FW1 (Q96FW1 whole entry): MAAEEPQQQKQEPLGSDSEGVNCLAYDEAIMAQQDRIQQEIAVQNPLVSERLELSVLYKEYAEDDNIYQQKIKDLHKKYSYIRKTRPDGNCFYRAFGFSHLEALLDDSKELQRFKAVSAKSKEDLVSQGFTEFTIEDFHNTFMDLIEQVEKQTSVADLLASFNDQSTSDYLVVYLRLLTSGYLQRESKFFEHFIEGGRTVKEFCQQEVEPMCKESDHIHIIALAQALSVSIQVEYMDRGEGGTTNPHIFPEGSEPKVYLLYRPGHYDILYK
# Sequence of UniProt Q92560 (Q92560 whole entry): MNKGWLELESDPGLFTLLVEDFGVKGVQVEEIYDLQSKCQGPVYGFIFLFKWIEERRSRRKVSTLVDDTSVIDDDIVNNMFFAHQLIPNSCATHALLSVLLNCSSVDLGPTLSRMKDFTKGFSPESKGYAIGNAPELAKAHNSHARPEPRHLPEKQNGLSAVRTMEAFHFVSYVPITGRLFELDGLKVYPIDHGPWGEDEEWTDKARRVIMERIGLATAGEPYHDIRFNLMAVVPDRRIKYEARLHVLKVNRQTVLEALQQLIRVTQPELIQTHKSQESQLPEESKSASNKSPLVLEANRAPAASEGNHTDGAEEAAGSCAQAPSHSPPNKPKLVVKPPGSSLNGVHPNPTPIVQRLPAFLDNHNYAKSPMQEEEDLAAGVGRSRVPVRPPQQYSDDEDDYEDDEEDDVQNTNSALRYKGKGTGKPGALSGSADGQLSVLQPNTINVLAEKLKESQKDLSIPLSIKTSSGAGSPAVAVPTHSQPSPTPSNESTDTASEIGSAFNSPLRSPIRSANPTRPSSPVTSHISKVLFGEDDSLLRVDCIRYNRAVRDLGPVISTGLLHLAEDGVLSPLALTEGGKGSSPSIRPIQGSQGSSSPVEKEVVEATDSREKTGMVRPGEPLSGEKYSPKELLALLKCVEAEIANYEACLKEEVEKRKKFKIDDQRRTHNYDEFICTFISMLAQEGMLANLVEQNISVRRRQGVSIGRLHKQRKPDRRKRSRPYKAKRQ
# Sequence of UniProt Q8N6M0 (Q8N6M0 whole entry): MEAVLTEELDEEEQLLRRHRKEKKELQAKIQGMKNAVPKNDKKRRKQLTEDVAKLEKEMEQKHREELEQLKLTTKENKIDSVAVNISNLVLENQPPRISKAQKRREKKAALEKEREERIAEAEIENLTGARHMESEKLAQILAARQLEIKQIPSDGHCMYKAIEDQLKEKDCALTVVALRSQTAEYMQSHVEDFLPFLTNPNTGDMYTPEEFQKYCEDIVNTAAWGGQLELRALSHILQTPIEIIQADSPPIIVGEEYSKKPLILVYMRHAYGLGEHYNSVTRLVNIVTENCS
# Sequence of UniProt Q9Y5T5 (Q9Y5T5 whole entry, looked up): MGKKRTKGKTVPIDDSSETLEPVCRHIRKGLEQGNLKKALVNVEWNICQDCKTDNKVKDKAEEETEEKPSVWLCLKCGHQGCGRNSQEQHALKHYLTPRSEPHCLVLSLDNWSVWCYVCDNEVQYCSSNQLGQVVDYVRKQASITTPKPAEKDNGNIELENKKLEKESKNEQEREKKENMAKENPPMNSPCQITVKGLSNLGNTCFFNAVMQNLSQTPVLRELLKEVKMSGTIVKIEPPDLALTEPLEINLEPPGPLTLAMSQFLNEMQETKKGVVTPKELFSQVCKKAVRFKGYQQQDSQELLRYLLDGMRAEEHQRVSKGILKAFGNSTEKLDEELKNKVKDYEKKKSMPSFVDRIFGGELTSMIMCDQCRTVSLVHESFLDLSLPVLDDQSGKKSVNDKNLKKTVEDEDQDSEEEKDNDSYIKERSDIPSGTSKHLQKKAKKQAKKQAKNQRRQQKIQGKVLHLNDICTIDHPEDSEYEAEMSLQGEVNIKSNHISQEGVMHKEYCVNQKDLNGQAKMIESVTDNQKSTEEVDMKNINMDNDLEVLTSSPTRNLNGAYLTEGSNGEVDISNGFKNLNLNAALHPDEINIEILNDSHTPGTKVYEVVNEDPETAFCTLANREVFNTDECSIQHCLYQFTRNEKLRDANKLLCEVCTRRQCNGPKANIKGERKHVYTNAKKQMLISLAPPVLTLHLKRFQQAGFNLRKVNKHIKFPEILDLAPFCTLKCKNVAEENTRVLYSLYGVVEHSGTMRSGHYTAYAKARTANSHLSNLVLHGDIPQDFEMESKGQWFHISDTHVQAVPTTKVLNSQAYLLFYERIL
# Sequence of UniProt P09936 (P09936 whole entry, looked up): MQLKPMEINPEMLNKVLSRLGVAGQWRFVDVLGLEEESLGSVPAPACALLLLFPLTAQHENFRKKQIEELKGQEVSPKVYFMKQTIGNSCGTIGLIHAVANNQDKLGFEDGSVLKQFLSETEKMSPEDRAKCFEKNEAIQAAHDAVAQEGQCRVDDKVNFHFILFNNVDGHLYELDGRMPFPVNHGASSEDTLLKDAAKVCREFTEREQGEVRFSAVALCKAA
row,Target,log2 ratio of Biotin-Ahx-Ub-VS probe labelling
1,OTUD7B (UniProt Q6GQQ9),-0.339 (inactive)
2,USP22 (UniProt Q9UPT9),-0.132 (inactive)
3,UniProt Q9UGI0,-0.025 (inactive)
4,COPS5 (UniProt Q92905),-0.111 (inactive)
5,BAP1 (UniProt Q92560),-0.376 (inactive)
6,PRPF8 (UniProt Q6P2Q9),0.045 (inactive)
7,FAM105A (UniProt Q9NUU6),-0.103 (inactive)
8,ATXN3 (UniProt P54252),-0.387 (inactive)
9,USP19 (UniProt O94966),-0.285 (inactive)
10,USP15 (UniProt Q9Y4E8),-0.281 (inactive)
11,MINDY4 (UniProt Q4G0A6),0.173 (inactive)
12,UCHL3 (UniProt P15374),-0.263 (inactive)
13,USP9X (UniProt Q93008),0.0276 (inactive)
14,OTUB1 (UniProt Q96FW1),-0.024 (inactive)
15,UCHL1 (UniProt P09936),-0.297 (inactive)
16,OTUD6B (UniProt Q8N6M0),-0.197 (inactive)
17,USP16 (UniProt Q9Y5T5),-0.133 (inactive)
18,UniProt O00487,-0.033 (inactive)
19,USP12 (UniProt O75317),-0.0667 (inactive)
20,USP54 (UniProt Q70EL1),-0.068 (inactive)

# Same assay, conditions: compound concentration: 200uM; treatment time: 3 h
row,Target,log2 ratio of Biotin-Ahx-Ub-VS probe labelling
1,OTUD7B (UniProt Q6GQQ9),-0.552 (inactive)
2,USP22 (UniProt Q9UPT9),-0.153 (inactive)
3,UniProt Q9UGI0,-0.16 (inactive)
4,COPS5 (UniProt Q92905),-0.11 (inactive)
5,BAP1 (UniProt Q92560),-0.502 (inactive)
6,PRPF8 (UniProt Q6P2Q9),-0.00376 (inactive)
7,FAM105A (UniProt Q9NUU6),0.0672 (inactive)
8,ATXN3 (UniProt P54252),-0.524 (inactive)
9,USP19 (UniProt O94966),-0.557 (inactive)
10,USP15 (UniProt Q9Y4E8),-0.268 (inactive)
11,MINDY4 (UniProt Q4G0A6),-0.0819 (inactive)
12,UCHL3 (UniProt P15374),-0.193 (inactive)
13,USP9X (UniProt Q93008),-0.109 (inactive)
14,OTUB1 (UniProt Q96FW1),-0.102 (inactive)
15,UCHL1 (UniProt P09936),-0.13 (inactive)
16,OTUD6B (UniProt Q8N6M0),-0.265 (inactive)
17,USP16 (UniProt Q9Y5T5),-0.669 (inactive)
18,UniProt O00487,-0.198 (inactive)
19,USP12 (UniProt O75317),-0.647 (inactive)
20,USP54 (UniProt Q70EL1),-0.954 (inactive)
